Among the test systems are DU-145 prostate; K-562 leukemia; MALME-3M melanoma; RXF 393 renal; SF-268 CNS; SF-295 CNS; SF-539 CNS; UACC-257 melanoma; M14 melanoma; HCT-15 colon; HT29 colon; SNB-75 CNS; SNB-19 CNS; U251 CNS; PC-3 prostate; SK-MEL-5 melanoma; UACC-62 melanoma; SK-MEL-28 melanoma.
What all share (experiment): NCI-60 one-dose screen, 48 h (100 = growth as untreated, 0 = no growth, -100 = all killed)
What all share (settings): 10 µM unless noted

This is part of a sample that, as a whole, favours compounds with a hit. Of some 83,000 tested, about 20% had one in any assay.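 Plates (96-well) were seeded with cells, treated with compound at one concentration, and incubated for 48 hours before percent growth was determined.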 Values without a mark were called inactive. Activity calls are given as the source filed them. How the source made its calls: active means growth percent below 10; inactive means the rest.

For the compound `COc1cccc(-c2c(C#N)c(-c3ccc(Cl)cc3)nc3n[nH]c(-c4ccc(Cl)cc4)c23)c1`, the growth in the experiment with DU-145 prostate is 58.5%; with K-562 leukemia, 5.73% (active); with MALME-3M melanoma, 59.7%; in the experiment on RXF 393 renal, 39.3%; in the experiment with SF-268 CNS, 65.9%; with SF-295 CNS, 64.5%. Also, the growth with SF-539 CNS is 38.1%; with UACC-257 melanoma, 54.4%; in the experiment with M14 melanoma, 36.8%; in the experiment with HCT-15 colon, 9.74% (active); in the experiment on HT29 colon, 27.9%; in the experiment with SNB-75 CNS, 56.3%. Besides, the growth in the experiment on SNB-19 CNS is 68.2%; in the experiment with U251 CNS, 48.5%; with PC-3 prostate, 23.9%; in the experiment on SK-MEL-5 melanoma, 30.9%; with UACC-62 melanoma it was 61.3%; with SK-MEL-28 melanoma it was 73.6%.

`N/C(=N\c1nc2ccccc2s1)NC(=O)NCCCCCCO`: the growth with DU-145 prostate was 56.7%; in the experiment with K-562 leukemia it was 23.4%; in the experiment with MALME-3M melanoma, 54%; in the experiment on RXF 393 renal, 43.6%; with SF-268 CNS it was 61.6%; in the experiment on SF-295 CNS, 21.4%. In addition, the growth with SF-539 CNS was 64.8%; in the experiment on UACC-257 melanoma, 29.2%; in the experiment on M14 melanoma, 67.3%; in the experiment on HCT-15 colon, 57.7%; in the experiment on HT29 colon, 76.2%; with SNB-75 CNS, 20.6%. Also, the growth in the experiment on SNB-19 CNS is 51.6%; in the experiment on U251 CNS, 69%; with PC-3 prostate it was 47.3%; in the experiment on SK-MEL-5 melanoma it was -3.23% (active); in the experiment with UACC-62 melanoma, 49.1%; in the experiment on SK-MEL-28 melanoma, 76.5%.

`COc1cc(-c2ccc(/C=N/NC(=O)c3[nH]c4ccc(Br)cc4c3-c3ccccc3)o2)cc(OC)c1OC`: the growth with DU-145 prostate is 81.1%; in the experiment on K-562 leukemia, 85.6%; in the experiment with MALME-3M melanoma, 95.4%; in the experiment on RXF 393 renal, 88.7%; in the experiment on SF-268 CNS, 59%; in the experiment with SF-295 CNS, 56.6%. Further, the growth in the experiment with SF-539 CNS was -13.1% (active); with UACC-257 melanoma it was 92.1%; in the experiment with M14 melanoma, 74.9%; in the experiment on HCT-15 colon, 69.2%; with HT29 colon, 96.4%; in the experiment with SNB-75 CNS, 74.4%. Also, the growth with SNB-19 CNS is 52.4%; in the experiment with U251 CNS, 40.6%; in the experiment on PC-3 prostate, 68.8%; with SK-MEL-5 melanoma it was 92.2%; with UACC-62 melanoma, 77.2%; in the experiment on SK-MEL-28 melanoma it was 86.8%.

Regarding `O=C(O)c1cccc(-c2ccc(/C=N/NC(=O)c3[nH]c4ccc(Br)cc4c3-c3ccccc3)o2)c1`, the growth with DU-145 prostate is 98.7%; in the experiment with K-562 leukemia, 65.8%; in the experiment with MALME-3M melanoma, 55.2%; with RXF 393 renal, 24.7%; in the experiment on SF-268 CNS, 47.6%; with SF-295 CNS, 72.3%. In addition, the growth with SF-539 CNS is 11.8%; in the experiment on UACC-257 melanoma, 93.8%; in the experiment with M14 melanoma it was 65.9%; in the experiment with HCT-15 colon it was 70.4%; in the experiment on HT29 colon, 107%; in the experiment with SNB-75 CNS, 57.8%. For the same compound, the growth was 30.7% in the experiment with SNB-19 CNS; 34.7% in the experiment on U251 CNS; 86.4% in the experiment on PC-3 prostate; 84.2% in the experiment on SK-MEL-5 melanoma; 35.5% with UACC-62 melanoma; 53.2% in the experiment with SK-MEL-28 melanoma.

Regarding `COc1cc(-c2ccc(/C=N/NC(=O)c3[nH]c4ccc(Br)cc4c3-c3ccccc3)s2)cc(OC)c1OC`, the growth in the experiment with DU-145 prostate is 86.4%; in the experiment with K-562 leukemia, 89.6%; with MALME-3M melanoma it was 86.7%; with RXF 393 renal, 82.4%; in the experiment on SF-268 CNS it was 67.8%; in the experiment on SF-295 CNS, 49.6%. Also, the growth in the experiment with SF-539 CNS was 6.55% (active); with UACC-257 melanoma, 100%; in the experiment on M14 melanoma, 82.5%; with HCT-15 colon, 66%; with HT29 colon, 93.6%; in the experiment with SNB-75 CNS, 66.4%. Moreover, the growth in the experiment with SNB-19 CNS was 63.9%; in the experiment on U251 CNS it was 63.4%; in the experiment on PC-3 prostate it was 76.5%; with SK-MEL-5 melanoma, 89.8%; in the experiment on SK-MEL-28 melanoma it was 84.1%.

Regarding `CSc1ccc(C(=O)Nc2ccc3nn(/C(C#N)=C/c4ccccn4)nc3c2)cc1`, the growth with DU-145 prostate is -97% (active); in the experiment on K-562 leukemia it was -1.86% (active); with MALME-3M melanoma, -82.1% (active); in the experiment on RXF 393 renal, -94.6% (active); with SF-268 CNS, -26.3% (active); in the experiment on SF-295 CNS it was -49% (active). Besides, the growth with SF-539 CNS is -88.3% (active); in the experiment with UACC-257 melanoma it was -67.6% (active); in the experiment with M14 melanoma, -76.8% (active); in the experiment on HCT-15 colon it was -70.1% (active); with SNB-75 CNS, 33.1%; in the experiment with SNB-19 CNS it was -70.9% (active). Moreover, the growth in the experiment on U251 CNS is -84.1% (active); in the experiment on PC-3 prostate, -28% (active); in the experiment on SK-MEL-5 melanoma, -54.9% (active); with SK-MEL-28 melanoma, -83.5% (active).

Regarding `Clc1cccc(Cl)c1/C=C/c1cc(/C=C/c2ccc(Br)cc2)c2ccccc2n1`, the growth in the experiment with DU-145 prostate is 110%; in the experiment with K-562 leukemia, 99.5%; in the experiment on MALME-3M melanoma, 91.8%; in the experiment with RXF 393 renal, 83.4%; in the experiment with SF-268 CNS, 110%; in the experiment on SF-295 CNS it was 99.2%. Also, the growth in the experiment on SF-539 CNS is 95.7%; with UACC-257 melanoma, 105%; with M14 melanoma it was 101%; with HCT-15 colon it was 101%; in the experiment on HT29 colon, 105%; with SNB-75 CNS it was 95.9%. The growth in the experiment with U251 CNS is 101%; with PC-3 prostate, 96.2%; in the experiment with SK-MEL-5 melanoma, 104%; in the experiment with UACC-62 melanoma, 83.5%; in the experiment with SK-MEL-28 melanoma, 104%.

On to `N#Cc1c(-c2ccccc2Cl)cc(-c2ccc3ccccc3c2)[nH]c1=O`, for which the growth is 49% with DU-145 prostate; 62% in the experiment with K-562 leukemia; 12.9% in the experiment on MALME-3M melanoma; -6.69% (active) with RXF 393 renal; 22.5% with SF-268 CNS; 1.62% (active) in the experiment on SF-295 CNS. For the same compound, the growth in the experiment on SF-539 CNS was 16.5%; in the experiment on UACC-257 melanoma, 70.3%; with HCT-15 colon, 63.2%; with HT29 colon it was 108%; in the experiment on SNB-75 CNS, -37.1% (active); in the experiment with SNB-19 CNS, 17%. In addition, the growth in the experiment with U251 CNS is -2.47% (active); with PC-3 prostate, 60.6%; with SK-MEL-5 melanoma it was 79.4%; with UACC-62 melanoma, 52.7%; in the experiment on SK-MEL-28 melanoma it was 67.9%.
